An excerpt weighted towards active compounds, which were near 17% of everything screened.
DT40 TDP1 no CPT: qHTS for Inhibitors of human tyrosyl-DNA phosphodiesterase 1 (TDP1): qHTS in cells in absence of CPT; 420,000 compounds, 15% hits; DT40 Tdp1-/- hTDP1 cells, no CPT, ATP luminescence, 48 h; Potency, µM (highest dose often 46.2 µM), for inactives: top-dose activity change, negative = growth inhibition, usual class: inhibitors; also: % is scaled to controls: 0 for no effect and ±100 for the full control effect; nearly all actives have a fitted effect of over 55% in size
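Chicken DT40 Tdp1-/- cells complemented with human TDP1, screened without camptothecin (DMSO vehicle only), 400 cells/well. Compounds pin-transferred, cells incubated at 37 °C for at least 48 hr. Growth read as ATP-dependent luminescence (CellTiter-Glo, 30 min at RT).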
TGFb inhibitor: qHTS for Inhibitors of TGF-b; HepG2 CAGA-GFP TGF-b/SMAD3 reporter, GFP fluorescence, 18 h; TGF-beta stimulated, 500 pg/mL final; Potency, µM (top dose mostly 46.1 µM), for the others: at the highest dose activity, negative = inhibition, usual class: inhibitors; 410,000 compounds, 1.2% hits; AID 588855, 2011; also: % is scaled to controls: 0 for no effect and ±100 for the full control effect; nearly all actives have a fitted effect of over 65% in size
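First, reporter cells (HEPG2 CAGA-GFP) rested 2 h at 37 degrees C. Next, compounds were pinned in and TGF-beta added to 500 pg/mL final. After 18 h, GFP was imaged per cell and summed per well.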
ATXN2 expr inh: Primary qHTS for Inhibitors of ATXN expression | 360,000 compounds, 0.72% hits | Potency, µM (titrated, usually from 57 µM), without a hit: at the highest dose activity change, negative = inhibition, most hits filed as inhibitors | AID 1745845, 2022 | HEK-293 ATXN2-luciferase reporter, luminescence, 24 h; also: % is scaled to controls: 0 for no effect and ±100 for the full control effect; nearly all actives have a fitted effect of over 55% in size
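ATXN2-luciferase reporter cells (luciferase flanked by upstream and downstream ATXN2 gene portions) were treated 24 h at 37 °C with compounds at up to 57 uM. SteadyGlo luminescence gave expression; GF-AFC fluorescence gave viability.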
TDP1 cell CPT: qHTS for Inhibitors of human tyrosyl-DNA phosphodiesterase 1 (TDP1): qHTS in cells in presence of CPT. chicken DT40 Tdp1-/-;hTDP1 cells + 20 nM CPT, ATP luminescence, 48 h. Potency, µM (doses to about 46.2 µM), for inactives: at the top dose activity change, negative = growth inhibition, most hits filed as inhibitors. 420,000 compounds, 12% hits. AID 686979, 2013; also: % is scaled to controls: 0 for no effect and ±100 for the full control effect; nearly all actives have a fitted effect of over 55% in size
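Chicken DT40 Tdp1-/- cells complemented with human TDP1, 400 cells/well, exposed to compounds plus 20 nM camptothecin for at least 48 h at 37 C; viability read as ATP content by CellTiter-Glo luminescence.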
S2 tox: Viability Counterscreen for Primary qHTS for Inhibitors of ATXN expression; Potency, µM (highest dose often 56.7 µM), usual class: cytotoxic; S2 cells (HEK-293 line with an ATXN2-luciferase reporter) viability, CellTiter-Fluor protease fluorescence, 24 h; 400,000 compounds, 0.49% hits; also: nearly all actives have a fitted effect of over 40% in size
HepG2 tox: qHTS for Inhibitors of TGF-b: Cytotox Counterscreen; Potency, µM (top dose mostly 46.1 µM), without a hit: top-dose activity change, negative = cytotoxicity, usual class: cytotoxic; HepG2 CAGA-GFP viability, ATP luminescence, 18 h; 410,000 compounds, 0.76% hits
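CellTiter-Glo luminescence gave cytotoxicity after 18 hours at 37 degrees C. The cells were HepG2 CAGA-GFP in 1% FBS DMEM, stimulated with 500 pg/mL TGF-beta after compound addition. %Activity was normalised to no-cell wells (complete cell-killing) and DMSO (no toxicity), and curves were fitted and classified.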
Numbers without * were called inactive; i = inactive; ? = inconclusive; . = not tested or not shown; [ ] = another dose, or the depositor's remark. Calls follow the shape of the dose curve; as a rule, active = well fitted curve in the direction sought with a large enough effect; inconclusive = small, poorly fitted or top-dose-only effect, or another doubt; inactive = no such curve, though single readings can be large; an effect the other way counts as inactive or inconclusive. Potency is read from the fitted curve at half-maximal effect.

SMILES | DT40 TDP1 no CPT | TGFb inhibitor | ATXN2 expr inh | TDP1 cell CPT | S2 tox | HepG2 tox
Cc1cccc(C)c1OCCCn1c(CCNC(=O)C2CCCCC2)nc2ccccc21 | 18µM* | 11µM* | . | 15µM* | . | -94%
CCOc1ccc(NC(=O)CSc2nccn2-c2cccc(C)c2C)cc1 | 18µM* | -23% | ? | 18µM* | i | -22%
O=C(/C=C/c1ccco1)c1ccc(NC(=O)C23CC4CC(CC(C4)C2)C3)cc1 | 15µM* | -8% | -5% | 21µM* | i | -7%
COc1ccc2nc(NC(=O)Cn3cnc4ccccc4c3=O)sc2c1 | -28% | -9% | . | -27% | i | -14%
O=C(O)COc1ccc2c(-c3ccccc3)cc(=O)oc2c1 | -2% | -25% | 12% | -1% | ? | -13%
CC(=O)c1ccccc1NC(=O)CCN1C(=O)C2CCCCC2C1=O (configuration not stated) | -1% | -14% | 7% | 4% | i | 6%
CCOC(=O)c1c(CN(C)C)n(-c2ccc(C)cc2)c2cc(Br)c(O)cc12 | ? | ? | -8% | ? | i | -34%
COc1cc(/C=C(\C#N)c2nc3ccccc3[nH]2)c([N+](=O)[O-])cc1OCc1ccccc1 | 18µM* | 7% | 0% | 23µM* | i | -12%
Cc1ccc(SCC(=O)NNC(=O)CNC(=O)c2ccccc2F)cc1 | ? | -8% | -2% | 2% | i | 0%
Cc1cccc(-c2nnc(SCc3ccc(C#N)cc3)n2Cc2ccco2)c1 | 23µM* | -16% | -21% | ? | i | -20%
CCOCCCNC(=O)c1c[nH]c2ccc(S(=O)(=O)Nc3cccc(OC)c3)cc2c1=O | ? | -9% | 2% | ? | i | -7%
O=C(N[C@@H]1C/C=C\C[C@@H](CC(=O)N(CCO)Cc2ccccc2)C(=O)NC[C@H](c2ccccc2)OC1=O)OCC1c2ccccc2-c2ccccc21 | 7.3µM* | ? | ? | 2.6µM* | ? | -60%
CCN(CC)S(=O)(=O)c1ccc(/C=C/C(=O)OCC(=O)NCc2cccs2)cc1 | ? | 7% | . | 21µM* | i | -6%
Cc1ccccc1N(C)C(=O)c1noc2c1COc1ccccc1-2 | 15µM* | -5% | . | 23µM* | . | 3%
O=S1(=O)CC(N2CCN(CCO)CC2)CN1Cc1ccccc1 (configuration not stated) | -2% | -23% | -20% | -1% | i | -6%
CCOC(=O)N1CCN(C(=O)CCc2cc(OC)c(OC)c(OC)c2)CC1 | -5% | -9% | 0% | -3% | i | -3%
CN(CC(=O)Nc1cccnc1)S(=O)(=O)c1ccccc1 | -8% | 5% | 8% | -24% | i | 12%
O=C(Nc1nc2cc(Cl)ccc2s1)C1CCCN(S(=O)(=O)c2cccc3cccnc23)C1 (configuration not stated) | 16µM* | ? | 18µM* | 21µM* | ? | 17%
Cc1noc(C)c1C(=O)N1CCCC(C)(C(=O)NS(=O)(=O)C2CC2)C1 (configuration not stated) | ? | 10% | 7% | -30% | i | -5%
COc1cc(/C=C(\C#N)C(=O)Nc2ccc(C)cc2)ccc1OCc1cc(=O)n2nc(C)sc2n1 | -12% | -4% | -6% | -19% | i | -3%
CCC(C)OC(=O)c1[nH]c2c(c1C)C(=O)CC(c1ccc(N(C)C)cc1)C2 (configuration not stated) | 15µM* | -25% | -36% | 23µM* | ? | -15%
O=C(Nc1ccc(F)cc1)N(Cc1cccs1)Cc1cc2cc3c(cc2[nH]c1=O)OCO3 | 16µM* | ? | ? | ? | i | -1%
COc1ccc(/C=C2/SC(=S)N(CCCC(=O)Nc3ccc(O)cc3)C2=O)cc1OC | 15µM* | -13% | -21% | ? | i | -14%
COc1ccc(C(=O)Nc2nc(CC(=O)NCCc3ccccc3)cs2)cc1 | ? | -10% | 22% | ? | i | 1%
COc1cc(C2CC(=O)Nc3c2c(=O)[nH]c2ncnn32)ccc1O (configuration not stated) | -15% | -2% | . | -1% | . | -27%
SMILES | DT40 TDP1 no CPT | TGFb inhibitor | ATXN2 expr inh | TDP1 cell CPT | S2 tox | HepG2 tox
O=c1cc(SCc2ccccc2)nc[nH]1 | -14% | -1% | 6% | -11% | i | -4%
O=C(C1CCC1)N1CCc2cc(S(=O)(=O)NCCN3CCN(c4ccccc4F)CC3)ccc21 | 23µM* | -28% | -6% | ? | i | -13%
Cc1onc(-c2ccccc2Cl)c1C(=O)Oc1cccc2cccnc12 | 2.9µM* | ? | 3% | 4.1µM* | i | -29%
Cc1ccc(C(=O)N(C)CCOc2ccccc2)cc1S(=O)(=O)N1CCCCC1 | ? | ? | -24% | 18µM* | ? | -20%
CCN(CC)C(=O)Cn1cc(C(=O)C(=O)NCc2cccnc2)c2ccccc21 | 19% | 12% | 0% | 5% | i | 18%
C=CCOC(=O)C1=C(C)NC(=S)C(C#N)(CC=C)C1c1ccccc1Cl (configuration not stated) | ? | 11µM* | . | ? | i | -38%
Cc1ccc(S(=O)(=O)N2CCN(c3nc(-n4ccnc4)nc4ccccc34)CC2)cc1 | -17% | . | . | -17% | . | .
CCOC(=O)c1cccc(Nc2ncnc3ccccc23)c1 | 13µM* | 3% | 7% | ? | ? | 2%
CCN(CC)S(=O)(=O)c1ccc(S(=O)(=O)N2CCN(C(=O)c3ccco3)CC2)cc1 | -4% | 11% | -3% | -15% | i | -2%
